# Key:
# Test in all cases: DAPPL (digital affinity profiling via proximity ligation, sequencing); 10 mM Tris-HCl pH 7.5, 50 mM NaCl, 1 mM DTT, 4% glycerol, room temperature, 30 min; GST-TFs on glutathione beads, 16-mer random dsDNA library, 0.1% formaldehyde crosslink after washing; high values mean tight binding
# FEV = target: T1, FEV (Homo sapiens, UniProt Q99581 1-238); conditions: protein: recombinant; tags: N-terminal GST; dsDNA, one strand shown
# T1 sequence: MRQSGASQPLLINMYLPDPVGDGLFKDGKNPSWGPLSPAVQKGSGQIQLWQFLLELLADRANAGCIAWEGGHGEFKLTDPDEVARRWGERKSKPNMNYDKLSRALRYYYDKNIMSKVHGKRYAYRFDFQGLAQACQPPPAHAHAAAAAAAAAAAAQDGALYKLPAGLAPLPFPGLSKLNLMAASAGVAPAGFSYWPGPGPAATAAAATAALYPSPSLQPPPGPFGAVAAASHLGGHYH
# How it was run: (§1)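 Pools of DNA-barcoded human transcription factors, expressed in yeast as GST fusions on glutathione beads and combined with a tag-only sample, were incubated with 200 nmole of a 16-mer random double-stranded DNA library. Incubation took 30 min at room temperature in Tris/NaCl/DTT/glycerol buffer and was followed by washing, 0.1% formaldehyde crosslinking, proximity ligation (BsaI/T4 ligase, 1 h, 37 °C), PCR amplification and sequencing on an Illumina NextSeq500. Binding signal is the ratio of a hexamer's read frequency for a factor to its frequency for the tag-only sample.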
# ETV5 = ETV5 (Homo sapiens, UniProt P41161 1-510); conditions: protein: recombinant; tags: N-terminal GST; dsDNA, one strand shown
# How it was run: as §1
# HSF1 = HSF1 (Homo sapiens, UniProt Q00613 1-529); conditions: protein: recombinant; tags: N-terminal GST; chain copies: 3; dsDNA, one strand shown
# How it was run: as §1
# SPIC = target: T2, SPIC (Homo sapiens, UniProt Q8N5J4 1-248); conditions: protein: recombinant; tags: N-terminal GST; dsDNA, one strand shown
# T2 sequence: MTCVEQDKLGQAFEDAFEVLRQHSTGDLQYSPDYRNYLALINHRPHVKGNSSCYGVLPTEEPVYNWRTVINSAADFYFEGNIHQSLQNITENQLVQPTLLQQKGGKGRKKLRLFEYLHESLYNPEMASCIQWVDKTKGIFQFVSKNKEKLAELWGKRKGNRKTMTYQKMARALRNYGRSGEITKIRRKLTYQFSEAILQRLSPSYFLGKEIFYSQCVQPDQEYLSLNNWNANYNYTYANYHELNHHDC
# How it was run: as §1
# ELF4 = ELF4 (Homo sapiens, UniProt Q99607 1-663); conditions: protein: recombinant; tags: N-terminal GST; dsDNA, one strand shown
# How it was run: as §1
# ELK4 = target: T3, ELK4 (Homo sapiens, UniProt P28324-2 1-405); conditions: protein: recombinant; tags: N-terminal GST; dsDNA, one strand shown
# T3 sequence: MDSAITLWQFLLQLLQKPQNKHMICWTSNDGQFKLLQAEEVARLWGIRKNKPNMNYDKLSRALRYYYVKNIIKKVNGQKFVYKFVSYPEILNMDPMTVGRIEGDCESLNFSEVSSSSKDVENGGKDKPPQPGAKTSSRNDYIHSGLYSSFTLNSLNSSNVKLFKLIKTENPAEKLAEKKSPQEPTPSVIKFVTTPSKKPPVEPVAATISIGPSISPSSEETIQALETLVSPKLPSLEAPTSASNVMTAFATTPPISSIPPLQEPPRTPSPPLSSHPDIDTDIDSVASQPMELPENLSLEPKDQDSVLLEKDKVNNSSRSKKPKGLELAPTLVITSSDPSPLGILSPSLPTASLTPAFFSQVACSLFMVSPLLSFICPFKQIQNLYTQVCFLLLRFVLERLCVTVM
# How it was run: as §1
# ETV2 = target: T4, ETV2 (Homo sapiens, UniProt O00321 1-342); conditions: protein: recombinant; tags: N-terminal GST; dsDNA, one strand shown
# T4 sequence: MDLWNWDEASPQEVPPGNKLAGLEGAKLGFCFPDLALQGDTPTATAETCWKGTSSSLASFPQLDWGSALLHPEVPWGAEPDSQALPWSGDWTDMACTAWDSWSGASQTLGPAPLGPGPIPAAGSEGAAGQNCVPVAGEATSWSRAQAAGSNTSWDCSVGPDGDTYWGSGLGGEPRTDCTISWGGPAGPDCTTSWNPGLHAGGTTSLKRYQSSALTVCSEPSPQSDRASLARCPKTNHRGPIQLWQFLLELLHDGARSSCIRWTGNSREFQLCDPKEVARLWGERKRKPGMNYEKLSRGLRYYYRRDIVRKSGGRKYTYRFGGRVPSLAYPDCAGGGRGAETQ
# How it was run: as §1
# ELF3 = target: T5, ELF3 (Homo sapiens, UniProt P78545 1-371); conditions: protein: recombinant; tags: N-terminal GST; dsDNA, one strand shown
# T5 sequence: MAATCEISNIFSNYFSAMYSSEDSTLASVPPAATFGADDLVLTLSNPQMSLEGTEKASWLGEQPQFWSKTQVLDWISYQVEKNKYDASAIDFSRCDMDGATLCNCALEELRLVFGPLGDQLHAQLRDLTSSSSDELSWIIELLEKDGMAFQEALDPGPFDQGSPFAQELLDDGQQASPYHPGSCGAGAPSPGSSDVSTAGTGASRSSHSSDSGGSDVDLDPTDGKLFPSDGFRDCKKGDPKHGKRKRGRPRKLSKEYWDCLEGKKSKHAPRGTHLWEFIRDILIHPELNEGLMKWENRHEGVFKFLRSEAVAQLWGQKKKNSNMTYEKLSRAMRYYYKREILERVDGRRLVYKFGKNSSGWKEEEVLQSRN
# How it was run: as §1
# CRX = CRX (Homo sapiens, UniProt O43186 1-299); conditions: protein: recombinant; tags: N-terminal GST; dsDNA, one strand shown
# How it was run: as §1
# ETV1 = ETV1 (Homo sapiens, UniProt P50549 1-477); conditions: protein: recombinant; tags: N-terminal GST; dsDNA, one strand shown
# How it was run: as §1
# ERF = target: T6, ERF (Homo sapiens, UniProt P50548 1-548); conditions: protein: recombinant; tags: N-terminal GST; dsDNA, one strand shown
# T6 sequence: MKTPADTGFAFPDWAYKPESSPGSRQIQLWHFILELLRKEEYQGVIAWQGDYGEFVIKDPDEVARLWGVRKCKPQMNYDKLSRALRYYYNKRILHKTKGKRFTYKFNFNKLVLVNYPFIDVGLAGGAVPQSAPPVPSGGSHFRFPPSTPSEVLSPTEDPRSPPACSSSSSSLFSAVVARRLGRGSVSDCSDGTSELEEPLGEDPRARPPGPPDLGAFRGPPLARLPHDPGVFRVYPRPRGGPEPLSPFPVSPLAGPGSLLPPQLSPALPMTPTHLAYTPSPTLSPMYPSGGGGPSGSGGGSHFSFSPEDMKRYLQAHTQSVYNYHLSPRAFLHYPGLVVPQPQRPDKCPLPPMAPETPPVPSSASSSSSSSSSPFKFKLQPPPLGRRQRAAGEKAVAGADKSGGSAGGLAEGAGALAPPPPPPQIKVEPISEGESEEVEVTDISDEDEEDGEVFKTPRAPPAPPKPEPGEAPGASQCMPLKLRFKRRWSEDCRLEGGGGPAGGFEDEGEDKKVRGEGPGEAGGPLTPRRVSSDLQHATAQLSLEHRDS
# How it was run: as §1
# ETV3L = target: T7, ETV3L (Homo sapiens, UniProt Q6ZN32 1-361); conditions: protein: recombinant; tags: N-terminal GST; dsDNA, one strand shown
# T7 sequence: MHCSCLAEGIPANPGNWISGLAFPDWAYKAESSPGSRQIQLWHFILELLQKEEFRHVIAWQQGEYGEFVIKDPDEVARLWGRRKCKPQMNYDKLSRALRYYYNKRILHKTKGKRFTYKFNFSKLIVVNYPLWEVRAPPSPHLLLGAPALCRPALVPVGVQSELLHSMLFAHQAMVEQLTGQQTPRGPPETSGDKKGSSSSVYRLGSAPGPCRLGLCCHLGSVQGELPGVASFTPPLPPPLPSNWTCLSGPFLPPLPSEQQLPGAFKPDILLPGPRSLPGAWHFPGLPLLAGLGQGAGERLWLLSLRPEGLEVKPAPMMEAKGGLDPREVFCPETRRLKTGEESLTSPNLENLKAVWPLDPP
# How it was run: as §1
# ETS2 = target: T8, ETS2 (Homo sapiens, UniProt P15036 1-469); conditions: protein: recombinant; tags: N-terminal GST; dsDNA, one strand shown
# T8 sequence: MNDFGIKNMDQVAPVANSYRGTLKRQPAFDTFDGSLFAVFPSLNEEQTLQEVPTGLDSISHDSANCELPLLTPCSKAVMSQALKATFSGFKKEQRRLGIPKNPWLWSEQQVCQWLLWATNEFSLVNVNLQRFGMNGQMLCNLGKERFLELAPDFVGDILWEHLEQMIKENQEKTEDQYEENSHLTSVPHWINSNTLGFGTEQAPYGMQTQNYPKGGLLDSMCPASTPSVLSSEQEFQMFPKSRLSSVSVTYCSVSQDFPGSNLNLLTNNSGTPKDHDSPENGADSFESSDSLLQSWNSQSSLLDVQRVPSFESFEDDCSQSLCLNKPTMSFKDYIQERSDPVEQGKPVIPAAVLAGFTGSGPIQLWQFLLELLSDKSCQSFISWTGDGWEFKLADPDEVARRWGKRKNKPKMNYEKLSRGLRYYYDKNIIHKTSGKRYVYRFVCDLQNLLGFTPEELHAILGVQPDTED
# How it was run: as §1
# SPDEF = target: T9, SPDEF (Homo sapiens, UniProt O95238 1-335); conditions: protein: recombinant; tags: N-terminal GST; dsDNA, one strand shown
# T9 sequence: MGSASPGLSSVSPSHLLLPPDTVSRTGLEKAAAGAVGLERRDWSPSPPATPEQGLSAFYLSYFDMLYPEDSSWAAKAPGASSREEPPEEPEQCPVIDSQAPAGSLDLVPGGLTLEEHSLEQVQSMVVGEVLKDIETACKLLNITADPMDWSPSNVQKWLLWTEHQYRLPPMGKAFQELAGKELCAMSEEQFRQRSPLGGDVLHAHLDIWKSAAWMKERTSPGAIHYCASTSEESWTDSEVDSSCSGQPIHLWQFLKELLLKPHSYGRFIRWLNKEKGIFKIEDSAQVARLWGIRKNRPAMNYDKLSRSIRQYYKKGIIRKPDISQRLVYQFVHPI
# How it was run: as §1
# ETV7 = target: T10, ETV7 (Homo sapiens, UniProt Q9Y603 1-341); conditions: protein: recombinant; tags: N-terminal GST; dsDNA, one strand shown
# T10 sequence: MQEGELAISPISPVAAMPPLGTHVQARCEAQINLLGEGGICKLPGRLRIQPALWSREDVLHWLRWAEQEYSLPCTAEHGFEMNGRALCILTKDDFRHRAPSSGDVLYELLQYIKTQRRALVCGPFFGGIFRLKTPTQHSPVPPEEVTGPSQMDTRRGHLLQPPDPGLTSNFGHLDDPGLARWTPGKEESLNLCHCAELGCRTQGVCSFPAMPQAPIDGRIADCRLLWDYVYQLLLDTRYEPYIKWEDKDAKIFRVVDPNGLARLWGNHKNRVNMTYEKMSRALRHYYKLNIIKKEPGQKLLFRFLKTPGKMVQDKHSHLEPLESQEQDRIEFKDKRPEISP
# How it was run: as §1
# ELF5 = target: T11, ELF5 (Homo sapiens, UniProt Q9UKW6-2 1-255); conditions: protein: recombinant; tags: N-terminal GST; dsDNA, one strand shown
# T11 sequence: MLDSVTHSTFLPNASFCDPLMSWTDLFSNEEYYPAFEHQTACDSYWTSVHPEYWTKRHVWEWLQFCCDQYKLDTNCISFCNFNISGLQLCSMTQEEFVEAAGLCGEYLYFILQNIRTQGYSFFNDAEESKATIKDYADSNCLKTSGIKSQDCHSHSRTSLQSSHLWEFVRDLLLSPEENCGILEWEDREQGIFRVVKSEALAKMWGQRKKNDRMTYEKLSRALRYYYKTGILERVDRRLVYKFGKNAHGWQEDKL
# How it was run: as §1
# ETV3 = target: T12, ETV3 (Homo sapiens, UniProt P41162-2 1-143); conditions: protein: recombinant; tags: N-terminal GST; dsDNA, one strand shown
# T12 sequence: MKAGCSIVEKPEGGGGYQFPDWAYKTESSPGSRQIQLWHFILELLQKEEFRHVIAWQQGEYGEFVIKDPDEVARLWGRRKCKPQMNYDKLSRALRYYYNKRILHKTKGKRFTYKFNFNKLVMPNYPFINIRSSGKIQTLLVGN
# How it was run: as §1
# ETV6 = ETV6 (Homo sapiens, UniProt P41212 1-452); conditions: protein: recombinant; tags: N-terminal GST; dsDNA, one strand shown
# How it was run: as §1
# Sequence of ETV6 (P41212 whole entry): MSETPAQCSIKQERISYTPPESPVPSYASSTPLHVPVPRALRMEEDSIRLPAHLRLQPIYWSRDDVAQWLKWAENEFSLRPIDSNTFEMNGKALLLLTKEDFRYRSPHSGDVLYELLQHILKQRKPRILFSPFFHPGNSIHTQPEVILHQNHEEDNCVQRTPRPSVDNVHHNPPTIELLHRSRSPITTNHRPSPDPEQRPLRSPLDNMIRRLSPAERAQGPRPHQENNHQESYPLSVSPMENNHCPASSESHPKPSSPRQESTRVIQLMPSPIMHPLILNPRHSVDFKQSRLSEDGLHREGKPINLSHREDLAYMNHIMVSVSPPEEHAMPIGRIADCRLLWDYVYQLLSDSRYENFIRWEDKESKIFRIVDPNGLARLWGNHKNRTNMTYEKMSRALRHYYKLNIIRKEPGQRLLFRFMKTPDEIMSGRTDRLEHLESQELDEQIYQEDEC
# Sequence of ETV1 (P50549 whole entry): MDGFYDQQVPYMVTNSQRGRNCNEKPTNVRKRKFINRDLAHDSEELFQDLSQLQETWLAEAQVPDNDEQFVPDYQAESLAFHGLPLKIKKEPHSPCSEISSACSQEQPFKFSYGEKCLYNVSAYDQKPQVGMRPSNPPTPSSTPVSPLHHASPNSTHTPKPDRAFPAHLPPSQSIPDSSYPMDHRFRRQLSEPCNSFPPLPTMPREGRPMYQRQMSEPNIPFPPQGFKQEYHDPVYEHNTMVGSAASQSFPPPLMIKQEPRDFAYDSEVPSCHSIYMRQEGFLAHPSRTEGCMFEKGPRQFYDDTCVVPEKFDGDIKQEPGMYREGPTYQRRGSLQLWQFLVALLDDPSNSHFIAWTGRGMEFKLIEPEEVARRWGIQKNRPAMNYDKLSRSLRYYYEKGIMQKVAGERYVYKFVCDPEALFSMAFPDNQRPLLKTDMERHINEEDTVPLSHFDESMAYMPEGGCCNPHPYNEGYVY
# Sequence of HSF1 (Q00613 whole entry): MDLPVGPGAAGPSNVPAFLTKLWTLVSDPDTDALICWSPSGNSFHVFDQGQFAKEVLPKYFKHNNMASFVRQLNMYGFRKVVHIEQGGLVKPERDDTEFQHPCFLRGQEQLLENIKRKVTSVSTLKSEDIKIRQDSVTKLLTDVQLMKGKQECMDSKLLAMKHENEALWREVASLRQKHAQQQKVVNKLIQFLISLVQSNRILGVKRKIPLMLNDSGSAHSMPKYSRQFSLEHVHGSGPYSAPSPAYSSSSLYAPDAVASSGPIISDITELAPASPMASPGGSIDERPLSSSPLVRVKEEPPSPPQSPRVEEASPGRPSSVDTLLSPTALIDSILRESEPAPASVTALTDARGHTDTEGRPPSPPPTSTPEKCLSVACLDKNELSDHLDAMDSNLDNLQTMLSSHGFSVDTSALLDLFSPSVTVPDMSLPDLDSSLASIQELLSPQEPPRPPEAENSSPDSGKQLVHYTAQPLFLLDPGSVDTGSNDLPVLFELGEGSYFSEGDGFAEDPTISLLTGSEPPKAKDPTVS
# Sequence of ELF4 (Q99607 whole entry): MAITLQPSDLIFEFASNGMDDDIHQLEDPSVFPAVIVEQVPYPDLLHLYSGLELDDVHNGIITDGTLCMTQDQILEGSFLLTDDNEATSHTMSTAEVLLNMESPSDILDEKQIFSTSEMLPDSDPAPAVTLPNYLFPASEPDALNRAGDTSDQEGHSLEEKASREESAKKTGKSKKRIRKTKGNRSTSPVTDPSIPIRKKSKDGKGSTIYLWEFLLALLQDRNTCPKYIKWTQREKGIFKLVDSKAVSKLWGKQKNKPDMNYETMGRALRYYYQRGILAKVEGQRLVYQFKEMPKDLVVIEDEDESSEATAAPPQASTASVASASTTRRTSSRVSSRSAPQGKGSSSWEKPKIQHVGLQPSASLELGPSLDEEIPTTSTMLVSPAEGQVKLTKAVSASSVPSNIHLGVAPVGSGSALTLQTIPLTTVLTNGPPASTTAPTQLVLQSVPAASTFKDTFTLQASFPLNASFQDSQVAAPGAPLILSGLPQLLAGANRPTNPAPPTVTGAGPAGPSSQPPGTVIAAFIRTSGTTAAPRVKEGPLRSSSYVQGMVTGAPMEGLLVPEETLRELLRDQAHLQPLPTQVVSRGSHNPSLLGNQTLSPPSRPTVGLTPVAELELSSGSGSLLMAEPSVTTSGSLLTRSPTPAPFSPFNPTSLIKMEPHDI
# Sequence of CRX (O43186 whole entry): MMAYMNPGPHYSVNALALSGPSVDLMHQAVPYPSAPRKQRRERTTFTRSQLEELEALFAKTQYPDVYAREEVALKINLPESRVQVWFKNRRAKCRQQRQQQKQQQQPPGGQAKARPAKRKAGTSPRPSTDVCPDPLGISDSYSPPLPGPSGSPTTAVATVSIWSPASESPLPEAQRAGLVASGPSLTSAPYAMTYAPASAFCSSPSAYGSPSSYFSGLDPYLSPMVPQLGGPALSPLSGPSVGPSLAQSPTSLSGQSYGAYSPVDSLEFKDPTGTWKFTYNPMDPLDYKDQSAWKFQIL
# Sequence of ETV5 (P41161 whole entry): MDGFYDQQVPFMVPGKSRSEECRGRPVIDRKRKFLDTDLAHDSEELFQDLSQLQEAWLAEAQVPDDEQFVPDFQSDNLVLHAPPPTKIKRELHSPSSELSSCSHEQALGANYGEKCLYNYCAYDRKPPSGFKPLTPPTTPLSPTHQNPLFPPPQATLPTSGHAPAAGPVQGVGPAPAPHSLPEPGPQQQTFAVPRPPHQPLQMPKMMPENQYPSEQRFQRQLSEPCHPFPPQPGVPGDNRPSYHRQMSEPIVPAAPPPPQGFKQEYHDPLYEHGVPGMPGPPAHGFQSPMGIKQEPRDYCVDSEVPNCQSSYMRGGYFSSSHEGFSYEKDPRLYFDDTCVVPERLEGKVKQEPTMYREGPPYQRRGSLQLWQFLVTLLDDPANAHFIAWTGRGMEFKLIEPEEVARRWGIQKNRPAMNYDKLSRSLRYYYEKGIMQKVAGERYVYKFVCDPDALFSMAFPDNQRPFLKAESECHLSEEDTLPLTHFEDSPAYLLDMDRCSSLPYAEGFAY
sequence,measurement,setting,value
GTTTTT,binding signal,FEV,"1.23 fold enrichment (6-mer frequency, TF over GST control)"
same,binding signal,ETV5,"1.31 fold enrichment (6-mer frequency, TF over GST control)"
same,binding signal,HSF1,"1.21 fold enrichment (6-mer frequency, TF over GST control)"
same,binding signal,SPIC,"1.41 fold enrichment (6-mer frequency, TF over GST control)"
same,binding signal,ELF4,"1.33 fold enrichment (6-mer frequency, TF over GST control)"
same,binding signal,ELK4,"1.32 fold enrichment (6-mer frequency, TF over GST control)"
same,binding signal,ETV2,"1.38 fold enrichment (6-mer frequency, TF over GST control)"
same,binding signal,ELF3,"1.29 fold enrichment (6-mer frequency, TF over GST control)"
same,binding signal,CRX,"1.13 fold enrichment (6-mer frequency, TF over GST control)"
same,binding signal,ETV1,"1.24 fold enrichment (6-mer frequency, TF over GST control)"
same,binding signal,ERF,"1.07 fold enrichment (6-mer frequency, TF over GST control)"
same,binding signal,ETV3L,"1.3 fold enrichment (6-mer frequency, TF over GST control)"
same,binding signal,ETS2,"1.25 fold enrichment (6-mer frequency, TF over GST control)"
same,binding signal,SPDEF,"1.23 fold enrichment (6-mer frequency, TF over GST control)"
same,binding signal,ETV7,"1.2 fold enrichment (6-mer frequency, TF over GST control)"
same,binding signal,ELF5,"1.36 fold enrichment (6-mer frequency, TF over GST control)"
same,binding signal,ETV3,"1.34 fold enrichment (6-mer frequency, TF over GST control)"
same,binding signal,ETV6,"1.21 fold enrichment (6-mer frequency, TF over GST control)"
